# Measurements reported in PubChem BioAssay.
# Several values for one entry are separate records, joined by “and”; a condition that tells them apart may be missing. Identical values can stand only once. Activity calls are given as the source filed them.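 Rule for the calls: active = compounds killing one labelled cell type while sparing the other, by normalised counts and ratio limits, not self-fluorescent; inactive = the rest.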
# Assay: differential killing of epithelial or mesenchymal cells, primary screen, imaging, PC-3E GFP, TEM4-18 mCherry, co-culture (AID 1345086);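 note: cells exposed to compound for 72 h before imaging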;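 for red/green cell ratio (normalised): normalised mesenchymal count divided by normalised epithelial count so high means epithelial killing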
# Conditions: imaging cell counts, at 1 µM, actives lie on both sides, counts scaled to control wells, 1 = unselective
row,Structure (SMILES),red/green cell ratio (normalised)
1,CC(CN(C)C)CN1c2ccccc2Sc2ccccc21 (centres undefined),0.95 (inactive)
2,CC(C(=O)O)c1ccc(N2Cc3ccccc3C2=O)cc1 (centres undefined),1.39 (inactive)
3,O=c1cc(-c2ccccc2)oc2c(O)c(O)ccc12,0.99 (inactive)
4,CC(C)(C)NC[C@H](O)c1ccc(O)c(CO)c1,0.77 (inactive)
5,CN1CCc2c(c3ccccc3n2Cc2ccccc2)C1,0.9 (inactive)
6,COc1cc2c(cc1OC)-c1cc3ccc(OC)c(OC)c3c[n+]1CC2,0.85 (inactive) and 0.9 (inactive)
7,NC(N)=NCCCCN=C(N)N,0.92 (inactive)
8,NCCCCN,1.04 (inactive)
9,Cc1cc(/C=C/c2ccc3cc(N(C)C)ccc3[n+]2C)c(C)n1-c1ccccc1,2.7 (active)
10,NCCSSCCN,0.92 (inactive)
11,O=C1OC(=O)C2C3CCC(O3)C12 (centres undefined),0.77 (inactive)
12,OCc1c[nH]c2ccccc12,0.93 (inactive)
13,CC1(C)S[C@@H]2[C@H](NC(=O)Cc3ccccc3)C(=O)N2[C@H]1C(=O)O,1.11 (inactive)
14,CN(C)CCOC(c1ccccc1)c1ccccc1 (tested in a mixture with another compound),1.07 (inactive)
15,NC(=O)CC[C@H](N)C(=O)O,0.89 (inactive) and 1.18 (inactive)
16,Oc1cc(O)c2c(c1)O[C@H](c1ccc(O)c(O)c1)[C@@H](O)C2,1.12 (inactive)
17,C1N2CN3CN1CN(C2)C3,1 (inactive)
18,COc1cc(S(C)=O)ccc1-c1nc2ncccc2[nH]1 (centres undefined),1.07 (inactive)
19,CC(=O)Oc1ccccc1C(=O)Oc1ccccc1C(=O)O,1.07 (inactive)
20,NCCCS(=O)(=O)O,0.83 (inactive)
21,COC(=O)[C@H]1[C@H]2C[C@H]3c4[nH]c5ccccc5c4CCN3C[C@H]2CC[C@@H]1O,1.04 (inactive)
22,Nc1nc(/C(=C/CC(=O)O)C(=O)N[C@@H]2C(=O)N3C(C(=O)O)=CCS[C@H]23)cs1,1.05 (inactive)
23,O=c1c2ccccc2oc2ccccc12,1.1 (inactive)
24,C[N+](C)(C)CC(O)CC(=O)O (centres undefined),0.84 (inactive)

# Same assay, conditions: imaging cell counts, measured here: epithelial PC-3E GFP cell survival, at 1 µM
row,Structure (SMILES),normalised cell number
1,O=C(O)c1cc2cc(F)ccc2[nH]1,0.97
2,COc1ccc(-c2cc(=O)c3c(OC)c(OC)c(OC)c(OC)c3o2)cc1,1.14
3,NC(=O)c1ccc[n+]([C@@H]2O[C@H](COP(=O)([O-])OP(=O)(O)OC[C@H]3O[C@@H](n4cnc5c(N)ncnc54)[C@H](O)[C@@H]3O)[C@@H](O)[C@H]2O)c1,1.17
4,Cn1c(=O)[nH]c2ncn(C)c2c1=O,1.01
5,NC1(C(=O)O)CC1,1.07
6,NCCCCN=C(N)N,1.01
7,N[C@@H](Cc1cc(I)c(Oc2ccc(O)c(I)c2)c(I)c1)C(=O)O,0.91
8,Cc1cc(C(C)(C)CC(C)(C)C)ccc1OCCOCC[N+](C)(C)Cc1ccccc1,0.89
9,Cn1c(=O)c2[nH]c(C3CCCC3)nc2n(C)c1=O,1.23
10,CC(=O)N1CCN(c2ccc(OCC3CO[C@](Cn4ccnc4)(c4ccc(Cl)cc4Cl)O3)cc2)CC1 (some centres undefined),0.95
11,NCCCCC(=O)O,1.1
12,CN[C@H](CC(=O)O)C(=O)O,1.12
13,CN1CCc2cccc3c2C1Cc1ccc(O)c(O)c1-3 (centres undefined),1.2
14,COc1c2ccoc2cc2oc(=O)ccc12,1.1
15,C=C1c2c(Cl)ccc(O)c2C(O)=C2C(=O)[C@]3(O)C(O)=C(C(N)=O)C(=O)[C@@H](N(C)C)[C@@H]3[C@@H](O)[C@H]12,0.99
16,NC(N)=NC(=O)c1nc(Cl)c(N2CCCCCC2)nc1N,1.26
17,CC(CN(C)C)CN1c2ccccc2Sc2ccccc21 (centres undefined),1.1
18,CC(C(=O)O)c1ccc(N2Cc3ccccc3C2=O)cc1 (centres undefined),0.94
19,O=c1cc(-c2ccccc2)oc2c(O)c(O)ccc12,0.99
20,CC(C)(C)NC[C@H](O)c1ccc(O)c(CO)c1,1.2
21,CN1CCc2c(c3ccccc3n2Cc2ccccc2)C1,0.92
22,COc1cc2c(cc1OC)-c1cc3ccc(OC)c(OC)c3c[n+]1CC2,1.04 and 1.09
23,NC(N)=NCCCCN=C(N)N,1.06
24,NCCCCN,0.98
25,Cc1cc(/C=C/c2ccc3cc(N(C)C)ccc3[n+]2C)c(C)n1-c1ccccc1,0.4
26,NCCSSCCN,1.09
27,O=C1OC(=O)C2C3CCC(O3)C12 (centres undefined),1.38
28,OCc1c[nH]c2ccccc12,0.91
29,CC1(C)S[C@@H]2[C@H](NC(=O)Cc3ccccc3)C(=O)N2[C@H]1C(=O)O,0.85
30,CN(C)CCOC(c1ccccc1)c1ccccc1 (tested in a mixture with another compound),1.32
